Screening results: PubChem, National Center for Advancing Translational Sciences (NCATS)
A selection: hits, their analogues and other compounds. The true share with any hit is near 4%.
D1 ag – human D1 receptor agonism; P21728; HEK293 T-REx D1 cells, calcium flux, agonist mode; activation, % at 2 µM; actives 1% (n = 360,000); in the data active means activation above about 30%
Target sequence (P21728 whole entry, looked up): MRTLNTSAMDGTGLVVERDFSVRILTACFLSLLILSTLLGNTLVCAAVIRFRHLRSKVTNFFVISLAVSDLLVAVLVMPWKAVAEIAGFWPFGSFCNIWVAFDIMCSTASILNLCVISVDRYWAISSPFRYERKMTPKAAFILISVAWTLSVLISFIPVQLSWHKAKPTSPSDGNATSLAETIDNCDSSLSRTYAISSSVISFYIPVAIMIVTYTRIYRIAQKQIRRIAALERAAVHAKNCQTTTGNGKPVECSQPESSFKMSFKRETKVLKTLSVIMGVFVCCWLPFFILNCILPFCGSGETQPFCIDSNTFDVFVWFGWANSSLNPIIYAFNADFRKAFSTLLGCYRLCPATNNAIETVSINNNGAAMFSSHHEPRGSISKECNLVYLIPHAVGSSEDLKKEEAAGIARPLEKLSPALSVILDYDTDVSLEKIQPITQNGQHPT
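Agonism was scored from calcium flux recorded over 180 s (1 read/s) after pintool compound addition, following a 10-cycle baseline. Cells were inducible force-coupled HEK293 TREx D1, plated overnight at 30 C and loaded with no-wash calcium dye.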
TRHR enhancer-1 – allosterically enhances the human TRH receptor; P34981; TRHR cells, fluo-8 calcium fluorescence, EC20 TRH enhancement; enhancement, % at 2 µM; actives 0.66% (n = 360,000); in the data active means enhancement above about 30%
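TRHR-expressing cells loaded with fluo-8 calcium dye were read kinetically (ex 480/em 530) during compound addition, then stimulated with an EC20 of TRH (10 nM final). Enhancement of the Gq-mediated intracellular calcium response was scored.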
D1 PAM – potentiators of human D1 dopamine receptor; HEK293 TREx D1 cells, calcium flux, dopamine EC20 potentiation; potentiation, % at 10 µM; actives 0.036% (n = 360,000); AID 504651; in the data active means potentiation above about 30%
TRHR agonist-1 – agonists of human TRH receptor. P34981. TRHR cells, calcium flux fluo-8, FDSS agonist mode. activation, % at 2 µM. actives 0.18% (n = 360,000). AID 493084; in the data active means activation above about 30%
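Agonist-mode FDSS calcium read (Ex 480/Em 530, 1 s cycles) in 1536-well TRHR cells with fluo-8 dye, after 10-cycle baseline and 23 nL compound addition; TRH at EC20 (10 nM final) added afterwards for the enhancer phase.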
Glioma ERSR ind – ER stress response induction in glioma; U87-MG GRP78 promoter luciferase reporter, 16 h; Potency, µM, actives largely listed as activators; actives 0.02% (n = 420,000); AID 602332; further: series mostly up to about 76 µM; nearly all actives have a fitted effect of over 35% in size
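Stably transfected U87-MG human glioma cells carrying a GRP78-based luminescent sensor were seeded at 1000 cells/well, pin-dosed with compounds and incubated 16 h. Luciferase reagent was then added, and end-point luminescence was read after 10 min at room temperature.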
D1 antagonist – blocks dopamine activation of the human D1 receptor. P21728. HEK293 TREx D1 cells, calcium flux, dopamine EC80; stronger effect = lower value. activity change, negative = inhibition, % at 10 µM. actives 3.2% (n = 360,000); in the data active means activity change below about -30%
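Using tetracycline-induced force-coupled D1 Hek293 cells and a calcium dye, signals were followed for 180 s after compound, then for 180 s after EC80 dopamine, to detect inhibitors.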
TRHR enhancer-2 – human TRH receptor allosteric enhancement confirmation. shares compounds with TRHR enhancer-1. TRH receptor cell assay, enhancer confirmation qHTS. activity change, negative = inhibition, % at 46.1 µM. 970 tested, under 10 active. AID 493076;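 further: compound effect scored on response to added TRH at EC20 of 10 nM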
TRHR agonist-2 – human TRH receptor agonism confirmation | Potency, µM (top dose mostly 46.1 µM), most hits filed as activators | shares compounds with TRHR enhancer-1 | TRHR-expressing cells, agonist activation read-out | AID 493078 | actives 8% (n = 970); further: nearly all actives have a fitted effect of over 75% in size
Numbers stand for hits; i = inactive; ? = inconclusive; nt = not tested or not shown; ! = a repeat was not active. Unless noted, the call rests on the fitted dose curve; in most records, active means well fitted curve in the direction sought with a large enough effect; inconclusive means small, poorly fitted or top-dose-only effect, or another doubt; inactive means no such curve, though single readings can be large; an effect the other way counts as inactive or inconclusive.

SMILES	D1 ag	TRHR enhancer-1	D1 PAM	TRHR agonist-1	Glioma ERSR ind	D1 antagonist	others
CC(C)OC(=O)CC(=O)CSc1nc2c(c(-c3cccs3)c1C#N)CCC2	i	i	i	i	i	i
Cc1ccccc1-c1nc(CN2CCC(C(=O)NCCC3=CCCCC3)CC2)c(C)o1	31	i	i	i	i	i
CN1/C(=C\C(=S)NC(=O)c2ccc([N+](=O)[O-])cc2)C(C)(C)c2ccccc21	i	47.6	i	i	i	i	TRHR enhancer-2=i;TRHR agonist-2=i
CCCCN(Cc1ccco1)S(=O)(=O)c1c[nH]c(C(=O)OC)c1	i	i	i	i	i	i
CC(C(=O)N1CC2(C)CC1CC(C)(C)C2)N1C(=O)c2ccccc2C1=O (configuration not stated)	i	46	i	i	i	i	TRHR enhancer-2=i;TRHR agonist-2=i
COc1ccc(-c2nc(-c3ccc(Br)o3)no2)cc1OC	i	i	i	i	i	i
O=[N+]([O-])c1cccc(OCCN2CCC(Cc3ccccc3)CC2)c1	i	i	i	i	i	i
C/C=C/c1cc(CN2CCN(c3ccccc3)CC2)c(O)c(OC)c1	i	42	i	i	i	i	TRHR enhancer-2=i;TRHR agonist-2=i
CCN1CCN(c2ncnc3c2cnn3-c2ccc(Cl)cc2)CC1	i	i	i	i	i	i
COc1ccc(NC(=O)Cn2c(=O)oc3cc(S(=O)(=O)N4CCCC4)ccc32)cc1	i	i	i	i	i	i
CS(=O)(=O)c1ccc(Cl)c(NC(=O)CN2CCCC2c2ccc3c(c2)OCCCO3)c1 (configuration not stated)	i	46	i	i	i	i	TRHR enhancer-2=i;TRHR agonist-2=i
CCOC(=O)C1CCCN(c2c(Nc3ccc(C)c(C)c3)c(=O)c2=O)C1 (configuration not stated)	i	57	i	i	i	i	TRHR enhancer-2=i;TRHR agonist-2=i
CCOC(=O)c1cc(C)sc1NC(=O)CSC1=NCCS1	i	56	i	i	i	i	TRHR enhancer-2=i;TRHR agonist-2=i
CC(=O)c1c(C)[nH]c(C(=O)COC(=O)COc2ccccc2F)c1C	i	52	i	i	i	i	TRHR enhancer-2=i;TRHR agonist-2=i
O=C1CSC(=NC2CCCCC2)N1	i	i	i	i	i	i
CCOC(=O)c1c(NC(=O)c2cc(-c3ccccc3OC)on2)sc(C)c1C	i	i	i	i	i	i
O=C(O)Cn1cc(C(=O)C2CC2)c2ccccc21	i	i	i	i	i	i
CCCCCn1c(CN2CC(C)OC(C)C2)nc2c1c(=O)n(C)c(=O)n2C (configuration not stated)	i	42	i	i	i	i	TRHR enhancer-2=i;TRHR agonist-2=i
O=C(N/N=C/c1cc(Cl)cc(Cl)c1O)c1ccncc1	68.4	i	i	40.4	i	i	TRHR enhancer-2=?;TRHR agonist-2=20.6µM
CS(=O)(=O)c1ccc(Cl)c(NC(=O)COC(=O)c2c(Cl)cccc2Cl)c1	i	41.2	i	i	i	i	TRHR enhancer-2=i;TRHR agonist-2=i
Cc1c(CCOC(=O)CC23CC4CC(CC(C4)C2)C3)sc[n+]1Cc1ccccc1	i	i	i	i	i	i
CCOc1ccc(-c2cc(C(=O)OC)nc3c2c(=O)n(C)c(=O)n3C)cc1	i	43	i	i	i	i	TRHR enhancer-2=i;TRHR agonist-2=i
Cc1ccc[n+](CC(=O)Nc2c(Cl)cc(Cl)cc2Cl)c1	i	i	i	i	i	i
CCCN1C(=O)c2ccccc2NC1c1ccc(Cl)c(Cl)c1 (configuration not stated)	i	74	i	i	i	i	TRHR enhancer-2=i;TRHR agonist-2=i
Brc1ccc(/C=N/Nc2ccc3ccccc3n2)cc1	i	51	i	i	i	i	TRHR enhancer-2=i;TRHR agonist-2=i
SMILES	D1 ag	TRHR enhancer-1	D1 PAM	TRHR agonist-1	Glioma ERSR ind	D1 antagonist	others
Cn1c(N)c(C(=O)COC(=O)/C=C/c2cccc(F)c2)c(=O)n(C)c1=O	i	i	i	i	i	i
Cc1[nH]nc2c1C1(C(=O)Nc3ccc([N+](=O)[O-])cc31)C(C#N)=C(N)O2 (configuration not stated)	i	116	i	i	i	nt	TRHR enhancer-2=i;TRHR agonist-2=i
CCC(C)N1CC(=O)N2C(c3ccc(OC)cc3OC)c3[nH]c4ccccc4c3C[C@H]2C1=O (some centres not stated)	i	75	i	i	i	i	TRHR enhancer-2=i;TRHR agonist-2=i
COc1ccc(CCN2CC34C=CC(O3)C(C(=O)NCc3ccccc3Cl)C4C2=O)cc1OC (configuration not stated)	i	i	i	i	i	i
COc1ccc2[nH]c(O)c(N=NC(=N)N)c2c1	i	61.8	i	i	i	i	TRHR enhancer-2=i;TRHR agonist-2=i
COc1cccc(-c2cnc3c(NC=O)cc(-c4ccc(N5CCN(C)CC5)cc4)cn23)c1	nt	nt	nt	nt	i	nt
Clc1cccc(Cl)c1CSc1nnc(-c2ccncc2)s1	144.4	i	i	i	i	i	TRHR enhancer-2=i;TRHR agonist-2=?
COc1cc(/C=C2\SC(=S)N(Nc3ccccc3)C2=O)ccc1O	122	i	i	35	i	i	TRHR enhancer-2=i;TRHR agonist-2=16µM
O=C(O)c1ccc(S(=O)(=O)N2CCSCC2)cc1	i	51.3	i	i	i	i	TRHR enhancer-2=i;TRHR agonist-2=i
CCOc1ccc(C(=O)c2cnc3ccc(Cl)cc3c2S(=O)(=O)c2ccc(C)cc2)cc1	i	i	i	i	i	i
COc1cc(Br)cc(C=Nc2cccc(C(F)(F)F)c2)c1O	i	i	i	i	i	i
Cc1ccc(NC(=O)NN2CCN(C)CC2)cc1C	i	41.3	i	i	i	i	TRHR enhancer-2=i;TRHR agonist-2=i
N#Cc1ccc(CN2CC[C@@]3(CCCN(C(=O)c4cc(C(F)(F)F)cc(C(F)(F)F)c4)C3)C2)cc1	nt	nt	nt	nt	i	nt
COc1ccc(NC(=O)O/N=C/c2ccc(N(C)C)cc2)cc1	i	i	i	i	i	i
CCc1nnc(NC(=O)C2CCN(c3ncnc4sc(C)c(C)c34)CC2)s1	i	42	i	i	i	i	TRHR enhancer-2=i;TRHR agonist-2=i
COc1ccc(/C(C)=N\NC(=O)CSc2nnc(C)s2)cc1	i	i	i	i	i	i
CCOC(=O)c1c(C)n(-c2ccccc2)c2ccc(O)cc12	i	46	i	i	i	-70	TRHR enhancer-2=i;TRHR agonist-2=i
COc1ccc(OC)c(CN2CCC(Cc3ccccc3)CC2)c1	i	i	i	i	i	i	TRHR enhancer-2=i;TRHR agonist-2=i
COc1ccccc1-c1noc(-c2ccc(NCc3ccco3)c([N+](=O)[O-])c2)n1	i	i	i	i	i	i
COc1ccc(Cl)cc1NC(=O)c1cc(=O)c2cc(C)cc(C)c2o1	i	i	i	i	i	i
COc1ccccc1OCc1nc(C#N)c(N2CCC(C(N)=O)CC2)o1	i	i	i	i	i	i
O=C(COc1ccccc1)Nc1ccc(CN2CCCCC2)cc1	i	i	i	i	i	i
O=C(NN1C(=O)/C(=C/c2ccc(O)c(O)c2)SC1=S)c1ccccc1	i	i	i	i	?	i	TRHR enhancer-2=?;TRHR agonist-2=?
Cc1ccc(Cn2ncc(Cl)c(Cl)c2=O)cc1	i	i	i	i	i	i
